# Test results reported in PubChem BioAssay (NCATS).
# Results filed as inconclusive are left out. Values without a mark were called inactive. Calls of active or inactive are those of the source. Calls follow the shape of the dose curve; as a rule, active = well fitted cell-killing curve with a large enough effect; inconclusive = small, poorly fitted or top-dose-only effect, or effect the other way; inactive = no such curve, though single readings can be large or run the other way.
# Assay: Quantitative High-Throughput drug screen in 47 multiple myeloma cell lines against the NCATS MIPE library collection: OPM2_DSMZ cell viability assay (AID 1919872); also: nearly all actives have a fitted effect of over 30% in size
# Settings: OPM2 myeloma viability, CellTiter-Glo ATP luminescence, 48 h; series mostly up to 45.8 µM; viability (% of DMSO): at the top concentration
# Summary of the method: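 Myeloma cell lines, 500 cells per well, exposed to MIPE 4.0 library compounds for 48 h at 37C, 5% CO2. Viability from ATP by CellTiter-Glo luminescence; normalised to DMSO (100%) and media-only (0%) wells.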
# Potency is read from the fitted curve at half-maximal effect.
SMILES,viability (% of DMSO) [%],Potency
C[C@H]([C@H](O)CCC(C)(C)O)[C@H]1CC[C@@]2(O)C3=CC(=O)[C@@H]4C[C@@H](O)[C@@H](O)C[C@]4(C)[C@@H]3CC[C@]12C,122,
C1=C2CCCN[C@H]2[C@@H]2C[C@H]1[C@@H]1CCCCN1C2,105,
CC(=Cc1csc(C)n1)[C@@H]1C[C@H]2O[C@@H]2CCC[C@H](C)[C@@H](O)[C@@H](C)C(=O)C(C)(C)[C@@H](O)CC(=O)O1,12.1,
C[C@@H]1CC[C@H]2[C@@H](C)C(=O)O[C@@H]3O[C@@]4(C)CC[C@H]1[C@]32OO4,,0.264 µM (active)
CO[C@H]1CCC(O[C@H]2C[C@H]([C@]3(C)CC[C@]4(C[C@H](O)[C@@H](C)[C@@H]([C@@H](C)C=C(C)C(=O)[C@H](C)C[C@H](C)C(=O)O)O4)O3)O[C@]3(O[C@@H]([C@H]4O[C@@](O)(CO)[C@H](C)C[C@H]4C)C[C@H]3C)[C@H]2C)O[C@H]1C (stereo partly drawn),,0.296 µM (active)
O=c1[nH]c2ccc(Cl)cc2c(N[C@@H]2CN3CCC2CC3)c1-c1nc2ccccc2[nH]1,,5.9 µM (active)
CC(C)(C)[C@]1(O)C[C@@H]2OC(=O)C[C@@]23C(=O)O[C@@H]2OC(=O)[C@H](O)C213 (stereo partly drawn),104,
C[C@@H]1[C@H](O)[C@@H](C)C=CC=CCCC=CC=CC=CC=C[C@H](O[C@H]2O[C@@H](C)[C@H](O)[C@@H](N)[C@@H]2O)CC2O[C@](O)(C[C@@H](O)[C@H](O)CC[C@@H](O)C[C@@H](O)C[C@@H](O)CC(=O)O[C@H]1C)C[C@H](O)[C@H]2C(=O)O,112,
